# According to PubChem BioAssay AID2551 (National Center for Advancing Translational Sciences (NCATS), 2010):
# “And” between values parts separate entries of the source, which are not always exact repeats. Equal values may be shown once. About 17,000 (5.5%) of roughly 310,000 compounds were called active. Where a call stands in place of a potency, no number is given. Roughly 11% stayed inconclusive and do not appear here. Calls follow the shape of the dose curve; as a rule, active = well fitted inhibition curve with a large enough effect; inconclusive = small, poorly fitted or top-dose-only effect, or effect the other way; inactive = no such curve, though single readings can be large or run the other way. The sample as a whole holds a higher share of actives than the screen did. Where a structure was tested more than once in an assay, its records may differ in their call.
# Target: Nuclear receptor ROR-gamma (Mus musculus) (UniProt P51450)
# Experiment: qHTS for inhibitors of ROR gamma transcriptional activity; also: nearly all actives have a fitted effect of over 60% in size
# Conditions: Drosophila S2 Gal4-RORgamma UAS-luciferase reporter, 20 h; series mostly up to 53.6 µM
# Text: NIH Molecular Libraries Probe Production Network [MLPCN] NIH Chemical Genomics Center [NCGC] MLPCN Grant: R03 DA026211-01 Assay Provider: Dan Littman, New York University Assay Overview: The retinoic acid-related orphan receptor (ROR) gamma is a transcription factor that has a central role in the differentiation of Th17 cells, a subset of T helper cells that secrete the inflammatory cytokines IL-17, IL-17F, and IL-22. Th17 cells have been implicated in graft versus host disease, autoimmune disease and asthma. ROR gamma is induced in naive T helper cells in the presence of TGF-beta combined with IL-6, IL-21, or IL-23, and thereafter directs the expression of the Th17 lineage cytokines. To study the mechanism of action of ROR gamma, an insect cell-based assay was screened. This Drosophila Schneider cell line was stably transfected with two vectors: a gene expressing a fusion of the Gal4 DNA binding domain and ROR gamma transactivation domain under the control of the metallothionine promoter and a Photinus luciferase reporter regulated by the Gal4 binding site enhancer, UAS. […] Small molecule inhibitors of ROR gamma activity are detected by a decrease in luciferase reporter activity.
# Assay Protocol Summary: For screening, 600 cells in 4 uL/well were dispensed into white solid 1536-well plates (Grenier) using a solenoid-based dispenser. Following transfer of 23 nL compound or DMSO vehicle by a pin tool, the plates were incubated 1 hr at ambient temperature, and 1 uL/well copper sulfate (700 uM final concentration) was added. The plates were centrifuged 15 s at 1000 RPM and incubated 20 hr at ambient temperature. After addition of 1.5 uL Photinus luciferase detection reagent, the plates were incubated 10 min at ambient temperature and then read by an ViewLux (Perkin Elmer) to detect luminescence. Keywords: NIH Roadmap, MLPCN, MLI, MLSMR, qHTS, NCGC, qHTS, nuclear hormone receptor, retinoic acid-related orphan receptor, ROR gamma
# Potency is read from the fitted curve at half-maximal effect.
# Chain of Nuclear receptor ROR-gamma (Mus musculus) (P51450 whole entry, looked up): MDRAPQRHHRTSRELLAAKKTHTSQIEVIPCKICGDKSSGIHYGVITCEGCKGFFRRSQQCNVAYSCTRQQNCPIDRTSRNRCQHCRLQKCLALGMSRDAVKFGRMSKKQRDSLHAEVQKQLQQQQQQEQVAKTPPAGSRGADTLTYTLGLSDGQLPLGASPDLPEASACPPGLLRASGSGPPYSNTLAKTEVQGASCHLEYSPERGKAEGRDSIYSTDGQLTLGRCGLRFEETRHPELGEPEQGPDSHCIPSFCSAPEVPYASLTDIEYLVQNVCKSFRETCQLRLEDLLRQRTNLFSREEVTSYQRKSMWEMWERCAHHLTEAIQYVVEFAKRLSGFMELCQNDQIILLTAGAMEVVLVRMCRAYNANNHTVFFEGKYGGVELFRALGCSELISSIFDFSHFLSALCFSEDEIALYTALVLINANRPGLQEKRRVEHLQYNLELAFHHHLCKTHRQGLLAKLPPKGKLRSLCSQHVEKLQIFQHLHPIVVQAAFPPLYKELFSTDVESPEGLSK
Structure (SMILES),Potency,"activity change, negative = inhibition"
Fc1ccc(C(OCCN2CCN(C/C=C\c3ccccc3)CC2)c2ccc(F)cc2)cc1,14.1 µM (active),
N[C@H](Cc1o[nH]c(=O)c1Cl)C(=O)O,inactive,
CCCCC#N,inactive,
C[C@@]12CCC3C(CC[C@@H]4CC(O)CC[C@@]34C)C1CCC2O (stereo not given in full),inactive,
c1ccc2sc(N3CCNCC3)nc2c1,inactive,
BrC1C(Br)C(Br)C(Br)C(Br)C1Br (stereo not given),5.01 µM (active),
CC[C@]1(O)C(=O)OCc2c1cc1n(c2=O)Cc2cc3ccccc3nc2-1,inactive,
COc1ccc(C2Oc3c(I)c(OC)cc(OC)c3CC2O)cc1OC (stereo not given),inactive,
COC1CC(OC2CC[C@@]3(C=O)C4CC[C@]5(C)C(C6=CC(=O)OC6)CC[C@@]5(O)C4CC[C@]3(O)C2)OC(C)C1O (stereo not given in full),inactive,
COC(=O)c1ccc2[se]c(CC3CCCCC3)c(I)c2c1,inactive,
CN1CCN(C(=O)O[C@@H]2c3nccnc3C(=O)N2c2ccc(Cl)cn2)CC1,inactive,
CC[C@H]1CN2CCc3cc(OC)c(OC)cc3[C@@H]2C[C@@H]1C[C@H]1NCCc2cc(OC)c(OC)cc21,1.26 µM (active),
CN[C@@H]1C[C@H]2O[C@@](C)([C@@H]1OC)n1c3ccccc3c3c4c(c5c6ccccc6n2c5c31)C(=O)NC4,,-41% [at 10 µM] (inactive)
CCOc1ccc(-c2cc(C)[n+](CCN(CC)CC)c(-c3ccc(OCC)cc3)c2)cc1,inactive,
CCN(CC)c1nc(C)cc(OP(=S)(OC)OC)n1,inactive,
O=c1oc2ccccc2c(O)c1C(c1ccccc1O)c1c(O)c2ccccc2oc1=O,inactive,
C[C@H]1CC[C@@]2(NC1)O[C@@H]1C[C@H]3[C@@H]4CC=C5C[C@@H](O)CC[C@]5(C)[C@@H]4CC[C@]3(C)[C@@H]1[C@@H]2C,inactive,
CCOc1cccc(=NC2CCCCC2)c2c(C)[nH]c(C)c12,inactive,
CCCCCn1c(=O)c(C(=O)Nc2c(C)n(C)n(-c3ccccc3)c2=O)c(O)c2ccccc21,inactive,
Clc1ccccc1,inactive,
CC(C)(C)C(O)(CCc1ccc(Cl)cc1)Cn1cncn1 (stereo not given),inactive,
C=CC#N,inactive,
O=c1[nH]c(=O)n(Cc2ccccc2)c(O)c1/C=N/Nc1c(F)c(F)c(F)c(F)c1F,inactive,
Cc1nc2ccccn2c1P(=S)(N1CCCCC1)N1CCCCC1,7.08 µM (active),
Nc1ccc(-c2ccc(N)c(N)c2)cc1N,inactive,

Structure (SMILES),Potency,"activity change, negative = inhibition"
CCCCCCCCc1[se]c2ccccc2c1Br,inactive,
CC(C)(c1ccccc1)c1ccc(O)cc1,inactive,
CN(C)C[C@H]1CCCC[C@]1(O)c1cccc(O)c1,inactive,
N#CC(C#N)=Cc1cc(O)c(O)c([N+](=O)[O-])c1,inactive,
CC(=O)c1c(O)c(C)c(O)c(Cc2c(O)c3c(c(C(=O)/C=C/c4ccccc4)c2O)OC(C)(C)C=C3)c1O,inactive,
CC(=O)OC1C2CCC3C1(CC(O)[C@@]1(O)[C@@H](CC(O)C1(C)C)[C@]3(C)O)C[C@@]2(C)O (stereo not given in full),inactive,
ClCCBr,inactive,
c1ccc(N2CC[C@@]3(CCCNC3)C2)nc1,inactive,
CCCCCCCCCCCCN=C(N)N,inactive,
O=[N+]([O-])c1ccc(Cl)c(Cl)c1,inactive,
NC[C@H](O)c1ccc(O)cc1,inactive,
Cc1ncsc1CCCl,inactive,
CCN1C[C@]2(COC)C(O)C[C@H](OC)[C@@]34C5C[C@]6(O)C(OC)C(O)[C@](OC(C)=O)(C5C6OC(=O)c5ccccc5)C(C(OC)C23)C14 (stereo not given in full),inactive,
CC1=CC(=O)C2=C(C)C[C@H](O)[C@H]3[C@H](C)C(=O)O[C@@H]3C12 (stereo not given in full),inactive,
O=c1[nH]c(=S)n(C2CC2)c(O)c1/C=N/N1CCOCC1,inactive,
N[C@H](C(=O)O)c1cc(=O)[nH]o1,inactive,
CCC(C)C(=O)O[C@@H]1C[C@@]2(C)C(c3ccoc3)OC(=O)CC23OC2(C)O[C@@]14[C@@]1(C)C(CC(=O)OC)C5(C)CC1(O)C(O)(C5OC(=O)C1(C)OC1C)C(OC(C)=O)[C@@]34O2 (stereo not given in full),inactive,
CC(C)(c1ccc(OC[C@@H]2CO2)cc1)c1ccc(OC[C@H]2CO2)cc1,inactive,
O=C(N/N=C/c1ccc([N+](=O)[O-])o1)c1cc([N+](=O)[O-])cc([N+](=O)[O-])c1O,inactive,
C=CCSSCC=C,inactive,
COC1=C[C@]23CCCN2CCc2cc4c(cc2[C@@H]3[C@@H]1O)OCO4,inactive,
CCCCC(=O)N/N=C/c1c(O)n(CCC2=CCCCC2)c(=O)[nH]c1=O,inactive,
CCCCC/C=C\C/C=C\C/C=C\C/C=C\CCCCCC(=O)NCCO,inactive,
CC(=C1C(=O)c2ccccc2C1=O)N1CCN(CCN=Cc2c(O)n(C)c(=O)n(C)c2=O)CC1,7.08 µM (active),
COc1cc2c(cc1OC)[C@@H]1C(=O)c3ccc(O)c(CC=C(C)C)c3OC1CO2 (stereo not given in full),inactive,

Structure (SMILES),Potency,"activity change, negative = inhibition"
Clc1ccc([C@@H]2C[C@H]3CC[C@@H]2N3)cn1,inactive,
CCCCC(=O)N/N=C/c1c(O)n(-c2ccccc2)c(=O)[nH]c1=O,inactive,
CC(C)(Cc1c[nH]c2ccc(Cl)cc12)NCCOc1ccccc1OCC1CC1,12.6 µM (active),
CNC(C)[C@@H](O)c1ccccc1 (stereo not given in full),inactive,
CC(Cl)Cl,inactive,
CCCCn1c(=O)c(C(=O)Nc2ccccc2Cl)c(O)c2ccccc21,,1.37% [at 1.91 µM] (inactive)
CCC(=NCc1ccco1)c1c(O)n(Cc2ccccc2)c(=O)[nH]c1=O,inactive,
O=C1CCc2cccc3c2N1CC3,inactive,
CCCCC/C=C\C/C=C\C/C=C\CCCCCCC(=O)NCCO,inactive,
N#Cc1cc(Br)c(O)c(Br)c1,inactive,
CC/C(=N\NC(=O)c1ccccc1O)c1c(O)n(Cc2ccccc2)c(=O)[nH]c1=O,12.6 µM (active),
Cc1cccc([C@H](C)c2cnc[nH]2)c1C,inactive,
CN1CCN(c2cc(N3CCNCC3)ccc2[N+](=O)[O-])CC1,inactive,
O=C(Nc1cccc(F)c1)N1CC[C@@]2(CCCN(C(=O)Oc3ccccc3)C2)C1,inactive,
C[C@@H]1C[C@H]2CC[C@H](O2)[C@H](C)C(=O)O[C@@H](C)C[C@@H]2CC[C@@H](O2)[C@@H](C)C(=O)O[C@H](C)C[C@H]2CC[C@H](O2)[C@H](C)C(=O)O[C@@H](C)C[C@@H]2CC[C@@H](O2)[C@@H](C)C(=O)O1,0.891 µM (active),
COc1ccc(CN2CCN(c3ccccc3F)CC2)c(OC)c1,inactive,
O=C1C2CCN(CC2)C1(CO)CO,inactive and 25.1 µM (active),
CN1C2CC3CC1C(O3)C2O (stereo not given),inactive,
Cc1ncc(CC(=O)n2cc(C(=O)c3cc(Cl)ccc3O)cn2)s1,7.94 µM (active),
Cc1cc(C)cc(NC(=S)NC2CC3CCCC(C2)N3Cc2cccs2)c1 (stereo not given),8.91 µM (active),
COc1ccc(C2N3CC(C)(C)CN23)cc1 (stereo not given),inactive,
COc1cccc(C(=O)N2C[C@H]3C[C@@H](C2)c2cccc(=O)n2C3)c1,inactive,
Cn1c(O)c(C=NCCCC(=O)O)c(=O)n(C)c1=O,inactive,
C/C(=C\C=C/[C@@H](C)C(=O)O)[C@H]1CN[C@H](C(=O)O)[C@@H]1CC(=O)O,inactive,
CC(=O)Oc1ccccc1C(=O)Nc1ncc([N+](=O)[O-])s1,inactive,

Structure (SMILES),Potency,"activity change, negative = inhibition"
CCC(=NCCc1ccccc1)c1c(O)n(C2CCCCC2)c(=O)[nH]c1=O,inactive,
CN1C2C=C(N(C(=O)c3ccc(Cl)cc3)c3ccccc3)CC1CC2 (stereo not given),inactive,
N#Cc1c(Cl)c(Cl)c(Cl)c(C#N)c1Cl,2.51 µM (active),
CC(C)(O)c1[se]c2ccccc2c1I,inactive,
O=C(NC(=S)N1C[C@H]2C[C@H](C1)c1cccc(=O)n1C2)c1ccc(F)cc1,11.2 µM (active),
COC(=O)N1C(c2ccccc2)C1c1ccccc1 (stereo not given),inactive,
CC(C)(C)c1ccc(CN2C(=O)CN=C(c3ccccc3)c3ccccc32)cc1,inactive,
C[C@H]1C/C=C/[C@@H]2[C@@H]3O[C@]3(C)[C@@H](C)[C@H]3[C@H](Cc4ccccc4)NC(=O)[C@]32OC(=O)O/C=C/[C@](C)(O)C1=O,inactive,
CCCCCn1c(=O)c(C(=O)NCc2ccccn2)c(O)c2ccccc21,5.01 µM (active),
CC[C@@H]1CN2CC[C@@H]1C[C@H]2[C@H](O)c1ccnc2ccc(OC)cc12,inactive,
C=CCN1CCC23c4c5ccc(O)c4O[C@H]2C(=O)CC[C@@]3(O)C1C5 (stereo not given in full),,14.1% [at 10 µM] (inactive)
COc1cc(-n2c(=S)[nH]c3ccc(C)cc3c2=O)c(Cl)cc1Cl,2.51 µM (active),
C[C@@]12CC[C@H]3[C@@H](CC[C@]4(O)C[C@H](O)CC[C@@]34C=O)[C@]1(O)CC[C@@H]2C1=CC(=O)OC1,inactive,
CCCCCn1c(=O)c(C(=O)NCc2ccccc2)c(O)c2ccccc21,12.6 µM (active),
O=C(N/N=C/c1c(O)n(C2CC2)c(=S)[nH]c1=O)c1ccccc1,14.1 µM (active),
Cc1ccc(-n2c(O)c(C=NCC3CCCO3)c(=O)[nH]c2=O)c(C)c1 (stereo not given),inactive,
Cc1cc(C)cc(C(=O)N(CCc2ccccc2)C2=CC3CCC(C2)N3C)c1 (stereo not given),12.6 µM (active),
CC[N+](C)(CC)CCC[n+]1c(-c2ccccc2)c2cc(N)ccc2c2ccc(N)cc21,3.16 µM (active),
CCN1C[C@]2(C)CC[C@H](O)[C@@]34[C@@H]5CC6[C@@H](OC)C[C@@](O)([C@@H]5[C@@H]6O)[C@H](C[C@@H]23)[C@H]14,inactive,
CCNC[C@H](O)c1cccc(O)c1,,-12.3% [at 2.98 µM] (inactive)
CCCCC/C=C\C/C=C\C/C=C\C=C\[C@H](CCCC(=O)O)OO,inactive,
CN1CCCC(=C(c2cccs2)c2cccs2)C1,inactive,
COc1cccc(-c2nc3ccc(N4CCN(C)CC4)cc3[nH]2)c1,1.12 µM (active),
COc1ccccc1-c1[se]c2ccccc2c1I,inactive,
CCC1(c2ccccc2)C(=O)NC(=O)N(C)C1=O (stereo not given),inactive,
